# Data reported in PubChem BioAssay (NCATS).
# Calls of active or inactive are those of the source. The call rests on the fitted dose curve; in most records, active means well fitted curve in the direction sought with a large enough effect; inconclusive means small, poorly fitted or top-dose-only effect, or another doubt; inactive means no such curve, though single readings can be large or run the other way.
# Target: Alpha-galactosidase (Coffea arabica) (UniProt Q42656)
# Assay: Counterscreen for Glucocerebrosidase Inhibitors: qHTS Assay for Coffee Bean alpha-Galactosidase at pH 4.5 (AID 957)
# Conditions: purified coffee bean alpha-galactosidase, fluorogenic substrate; series mostly up to 76.9 µM
# Description: NIH Chemical Genomics Center [NCGC]
# NIH Molecular Libraries Screening Centers Network [MLSCN]
# PI Name: Zheng, Wei [NIH]
# Alpha-galactosidase is a homodimeric glycoprotein that hydrolyzes the terminal alpha-galactosyl moieties from glycolipids and glycoproteins. Deficiency of this enzyme results in Fabry Disease with progressive accumulation of globotriaosylceramide and other glycosphingolipids in vascular endothelial cells that causes renal failure, myocardial infarction and stroke, and premature death in patients. It has reported that the improper folding and trafficking of alpha-galactosidase resulted from the genetic mutations may account for a significant numbers of Fabry patients. […] We optimized this coffee bean alpha-galactosidase assay in 1536-well plate format as a counter-screen assay for identifying the selective small molecule inhibitors of other lysosomal enzymes.
# NCGC Assay Protocol Summary:
# This is a fluorogenic enzyme assay with 4-Methylumbelliferyl alpha-D-galactopyranoside as the substrate and green coffee bean […] (from Sigma-Aldrich) as the enzyme preparation. Upon the hydrolysis of this fluorogenic substrate, the resulting product, […]. 4-Methyllumbelliferone, can be excited at 365 nm and emits at 440 nm which can be detected by a standard fluorescence plate reader. Data were normalized to the controls for basal activity (without enzyme) and 100% activity (with enzyme). In the AC50 values were determined from concentration-response data modeled with the standard Hill equation.
# Assay buffer: 50 mM citric acid, 0.005% Tween-20, pH 4.5. (pH 5.9 is an optimal condition for this enzyme assay. This assay in pH 4.5 is used for comparison the inhibitor activities with the human alpha-galactosidase assay)
# 1536-well assay protocol for the coffee bean alpha-galactosidase:
# (1) Add 2 ul/well of enzyme (2 nM final)
# (2) Add 23 nL compounds in DMSO solution. The final titration was 0.7 nM to 77 uM.
# (3) Add 1 ul of substrate (80 uM final)
# (4) Incubate at room temperature for 20 min.
# (5) Add 2 ul stop solution (1M NaOH and 1M Glycine mixture, pH 10)
# (6) Detect the assay plate in a ViewLux plate reader (PerkinElmer) with Ex=365 nm and Em=440nm.
# Keywords: Alpha-galactosidase, Fabry Disease, pharmacological chaperone, chaperone therapy, high throughput screening, alpha-galactosidase inhibitor, MLSMR, MLSCN, NIH Roadmap, qHTS and NCGC
# Chain of Alpha-galactosidase (Coffea arabica) (Q42656 whole entry, looked up): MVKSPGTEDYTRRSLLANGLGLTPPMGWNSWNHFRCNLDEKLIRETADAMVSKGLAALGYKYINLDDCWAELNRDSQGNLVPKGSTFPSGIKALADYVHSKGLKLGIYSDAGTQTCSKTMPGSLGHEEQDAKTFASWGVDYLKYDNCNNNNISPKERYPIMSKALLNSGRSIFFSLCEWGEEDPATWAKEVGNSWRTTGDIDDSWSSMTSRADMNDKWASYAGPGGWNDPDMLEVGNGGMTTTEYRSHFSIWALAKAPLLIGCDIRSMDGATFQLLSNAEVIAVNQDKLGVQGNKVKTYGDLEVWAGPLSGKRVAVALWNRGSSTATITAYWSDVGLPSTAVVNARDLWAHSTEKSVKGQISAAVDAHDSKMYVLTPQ
row,Compound,outcome
1,Nc1nc(OCc2ccccc2)c2[nH]cnc2n1,inactive
2,O=S(=O)(c1cccc2c(I)cccc12)N1CCCNCC1,inactive
3,O=C1NC(=O)C(c2ccccc2[N+](=O)[O-])=C1Nc1ccc(O)c(Cl)c1,inactive
4,CCC(=O)N1CCN(C(=O)c2ccccc2)CC1,inactive
5,NC(=Nc1ccccc1)NC(=O)c1nc(Cl)c(N)nc1N,inactive
6,CNC(=O)c1cc2c(cn1)[nH]c1ccccc12,inactive
7,O=Nc1c(-c2c(O)[nH]c3ccccc23)[nH]c2ccccc12,inactive
8,CC[C@]1(C2=NCCN2)Cc2ccccc2O1,inactive
9,CCCCCCCCCCC/C=C\C(C)(C)/C=C\CCCC(=O)O,inactive
10,N[C@@H](CC(=O)O)C(=O)O,inactive
11,O=c1[nH]c(=O)c2nc3ccccc3nc2[nH]1,inactive
12,N#C/C(=C\c1ccc(O)c(O)c1)C(=O)NCCCc1ccccc1,inactive
13,NCCCC(=O)O,inactive
14,N#Cc1cc2nc(O)c(O)nc2cc1[N+](=O)[O-],inactive
15,COc1ccc(CCN(C)CCc2ccc(OC)c(OC)c2)cc1OC,inactive
16,CCN(CC)CCCCCCCCOC(=O)c1cc(OC)c(OC)c(OC)c1,inactive
17,N=C(N)c1ccc(N)cc1,inactive
18,OC1(c2ccc(Cl)cc2)CCN(Cc2c[nH]c3ccccc23)CC1,inactive
19,C[C@H](N)Cc1c[nH]c2ccc(O)cc12,inactive
20,COc1ccccc1N1CCN(CCN(C(=O)c2ccc(F)cc2)c2ccccn2)CC1,inactive

row,Compound,outcome
1,c1ccc2nc(C3=NCCN3)ccc2c1,inactive
2,O=c1[nH]c2ccccc2c2ccccc12,inactive
3,NC(=O)c1cccc(N)c1,inactive
4,Nc1c(S(=O)(=O)O)cc(Nc2ccc(Nc3nc(Cl)nc(Nc4ccc(S(=O)(=O)O)cc4)n3)c(S(=O)(=O)O)c2)c2c1C(=O)c1ccccc1C2=O,inactive
5,N=C(N)SCCc1ccc(CCSC(=N)N)cc1,inactive
6,NC[C@@H]1O[C@H](C23CC4CC(CC(C4)C2)C3)Cc2c1ccc(O)c2O,inactive
7,COc1cccc(C(=O)NCCN2CCN(c3ccc(Cl)cc3)CC2)c1,inactive
8,C=CCN1CC[C@@]23c4c5ccc(O)c4O[C@H]2/C(=N\N=C2/CC[C@@]4(O)[C@H]6Cc7ccc(O)c8c7[C@@]4(CCN6CC=C)[C@@H]2O8)CC[C@]3(O)[C@@H]1C5,inactive
9,NO,inactive
10,CCCOC(=O)c1c(-c2ccccc2)nc(CC)c(C(=O)SCC)c1CCC,inactive
11,CC(C)NC[C@H](O)COc1ccc(CC(N)=O)cc1,inactive
12,COc1ccc(CNC(=O)/C=C\c2ccc3[nH]cc(CCN(C)C)c3c2)cc1,inactive
13,CCN(CC)CCOC(=O)c1cc(Cl)c(N)cc1OC,inactive
14,Oc1cc2c(cc1O)CN(C(=S)NCCc1ccc(Cl)cc1)CCC2,inactive
15,O=C1NCN(c2ccccc2)C12CCN(C[C@H]1COc3ccccc3O1)CC2,inactive
16,CN=C(N)NCCC[C@H](N)C(=O)O,inactive
17,O=C(O)c1cc(=O)cc(C(=O)O)[nH]1,inactive
18,CC(C)NC[C@@H](O)COc1cccc2ccccc12,inactive
19,NC(=O)C(=O)O,inactive
20,N=C(N)SCCN,inactive
